target: AMP-activated protein kinase, AMPK (Homo sapiens) (UniProt P54646+O43741+P54619+Q9UGJ0+Q9Y478+Q13131+Q9UGI9); assay: AMP-dependent Kinase enzyme assay. An in vitro enzyme assay that detects ADP turnover that is directly proportional to AMPK activity. This uses naive AMPK that is activated during the assay with MK-8722; type: functional; set-up: scale not given: direction of the effect not stated beside the values; settings: 30 µM

First: Cc1noc(C)c1CCCNC(=O)Nc1ccc2c(c1)COC2
Second: Cc1ccc(-c2noc(C3CCN3C(=O)c3c(C)noc3C)n2)s1 (stereo not drawn)
The Percent Effect of the first is higher: 16.7% for the first, 5.86% for the second.

Going from `COCC(NC(=O)c1cc(NC(C)=O)ccc1Cl)c1ccnn1C` (stereo not drawn) to `COC(=O)c1sc(C(NC(=O)c2ccccc2)C2CC2)nc1C` (stereo not drawn), the Percent Effect rises from -8.6% to -2.15%.

Going from `Cc1ccc(F)c(CNc2ccn(CCC(N)=O)n2)c1` to `Cc1ccc(C)c(CN(CC(N)=O)C(C)C)c1`, the Percent Effect falls from -4.33% to -8.2%.

First: O=C(CN1CCOCC1)N(c1ccccc1)c1ccccc1
Second: Cc1c(C(=O)NCCCS(C)(=O)=O)cccc1-c1ccccn1
The Percent Effect of the first is lower: 8.05% for the first, 10.6% for the second.

Going from `CC1(C)CN(Cc2ccncc2)CCS1(=O)=O` to `Cc1ccc2nc(CN3CCCCC3CCn3cccn3)cn2c1` (stereo not drawn), the Percent Effect rises from -9.12% to 4.05%.

Going from `COc1ccc(Cl)cc1CN(C)C(=O)CN1C(=O)OC[C@@H]1C(C)C` to `CNC(=O)c1ccc(C2CN(c3cc(C)nc(N)n3)CCO2)nc1` (stereo not drawn), the Percent Effect falls from 1.71% to -3.96%.

First: CCCS(=O)(=O)N1CCN(CCCO)CC1
Second: Cc1nc(OCC(=O)N2CCCC2)cc(-n2cccn2)n1
The Percent Effect of the first is higher: 89.9% for the first, 3.39% for the second.

Compared with `CC(=O)N1CCC(c2ncc(C(=O)Nc3ccc(F)cc3)c(C)n2)CC1`, `Cc1noc(C(C)N2CCC(c3nc4ccccc4[nH]3)CC2)n1` (stereo not drawn) is higher in Percent Effect: -4.39% for the first, 1.83% for the second.

Compared with `CCCc1noc(C[S+]([O-])CC(=O)NCc2ccccc2)n1` (stereo not drawn), `COCc1nn(Cc2ccc(Br)s2)c(=O)o1` is higher in Percent Effect: -0.224% for the first, 13.5% for the second.

— ChEMBL document CHEMBL3988442, “University of Dundee, Small-Polar-MMV Screening Library” (2021)
